The values below come from ChEMBL document CHEMBL3988442, “University of Dundee, Small-Polar-MMV Screening Library” (2021).

The assay concerns the target T1, Methionyl-tRNA synthetase, putative (Leishmania donovani (strain BPK282A1)) (UniProt E9BF75).
T1 sequence (whole entry): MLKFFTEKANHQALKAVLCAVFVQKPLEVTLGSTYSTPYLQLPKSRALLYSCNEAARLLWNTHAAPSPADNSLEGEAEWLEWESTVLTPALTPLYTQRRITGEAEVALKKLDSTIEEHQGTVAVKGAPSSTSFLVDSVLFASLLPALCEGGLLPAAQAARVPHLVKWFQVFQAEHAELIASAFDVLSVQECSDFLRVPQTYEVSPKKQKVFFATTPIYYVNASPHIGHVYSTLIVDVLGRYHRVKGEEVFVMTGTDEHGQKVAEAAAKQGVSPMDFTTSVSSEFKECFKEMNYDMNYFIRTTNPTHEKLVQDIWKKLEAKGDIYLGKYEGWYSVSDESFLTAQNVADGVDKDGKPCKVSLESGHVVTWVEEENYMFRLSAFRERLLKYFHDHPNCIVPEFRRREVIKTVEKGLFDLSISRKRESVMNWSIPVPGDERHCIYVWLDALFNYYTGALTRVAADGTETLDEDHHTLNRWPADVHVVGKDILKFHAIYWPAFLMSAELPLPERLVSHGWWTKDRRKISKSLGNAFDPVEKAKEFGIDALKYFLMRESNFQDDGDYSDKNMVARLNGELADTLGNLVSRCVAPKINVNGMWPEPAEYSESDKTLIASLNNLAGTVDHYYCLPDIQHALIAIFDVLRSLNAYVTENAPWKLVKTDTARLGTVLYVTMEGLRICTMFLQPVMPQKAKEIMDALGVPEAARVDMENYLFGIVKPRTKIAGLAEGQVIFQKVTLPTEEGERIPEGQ
Kind of assay: Leishmania donovani Methionine tRNA synthetase (LdMetRS):v7. Dose response assay. Further details: conc 80 nM, time 150 minutes. Format: functional.

In the case of `CNS(=O)(=O)c1cccnc1Nc1cccc(C(F)(F)F)c1`, the PXC50 runs as follows: (MAX_EFFECT 3.524229075) below 4; (MAX_EFFECT 5.165289256) below 4; (MAX_EFFECT 6.451612903) below 4.

Regarding `Cn1ncc2c(NCC(F)F)nc(Nc3ccc(F)c(F)c3)nc21`, the PXC50 by setting is: (BOTTOM 1.581546444, HILLSLOPE 1.045254628, MAX_EFFECT 85.66037736, TOP 91.59899261) 5.09; (BOTTOM 2.845790401, HILLSLOPE 0.765565912, MAX_EFFECT 91.60305344, TOP 108.0932569) 4.86; (BOTTOM 5.50929664, HILLSLOPE 0.80038345, MAX_EFFECT 90.35087719, TOP 108.0671509) 4.81.

As for `FC1(F)CCN(Cc2cccnc2)CC12CCN(c1ccccc1)C2` (configuration not stated), the PXC50 is 4.25 (BOTTOM -4.019199092, HILLSLOPE 0.87851595, MAX_EFFECT 63.88888889, TOP 104.3685566); 4.27 (BOTTOM -4.110370477, HILLSLOPE 0.854311737, MAX_EFFECT 59.79202773, TOP 100.0); 4.22 (BOTTOM -6.339797733, HILLSLOPE 0.853335904, MAX_EFFECT 59.06040268, TOP 100.0); below 4 (MAX_EFFECT 7.101727447); below 4 (MAX_EFFECT 13.23763955).

Turning to `O=C1NCC(c2ccc(F)cc2)Cc2[nH]c(CCN3CCCC3)nc21` (configuration not stated), the PXC50 was 4.15 (BOTTOM 0.586623965, HILLSLOPE 0.960788857, MAX_EFFECT 61.0738255, TOP 100.0); 4.21 (BOTTOM 2.860481636, HILLSLOPE 1.198642369, MAX_EFFECT 65.27777778, TOP 100.0); 4.18 (BOTTOM -5.455719139, HILLSLOPE 0.971400426, MAX_EFFECT 59.44540728, TOP 100.0).

With `Cc1cnn(CCNCc2c(C)nn(-c3ccccc3)c2C)c1`, the PXC50 was below 4 (MAX_EFFECT 6.52173913), below 4 (MAX_EFFECT 6.802721088) and below 4 (MAX_EFFECT 12.78458844).

As for `OCCNc1ccnc(Nc2cccc(F)c2)n1`, the PXC50 was below 4 (MAX_EFFECT 29.67244701), below 4 (MAX_EFFECT 30.83700441) and below 4 (MAX_EFFECT 32.02479339).

With `Cc1nccn1CCCn1cncc1-c1ccc2c(c1)CCC(C)N2C` (configuration not stated), the PXC50 runs as follows: (BOTTOM 4.710746105, HILLSLOPE 1.396694103, MAX_EFFECT 77.77777778, TOP 100.0) 4.36; (BOTTOM 4.776972445, HILLSLOPE 4.284267496, MAX_EFFECT 55.70469799, TOP 54.26344413) 4.56; (BOTTOM 5.773645077, HILLSLOPE 1.775302265, MAX_EFFECT 72.6169844, TOP 100.0) 4.22; (MAX_EFFECT 2.857142857) below 4; (MAX_EFFECT 4.347826087) below 4.

For `c1cc(-c2ccc3c(c2)CCC32CCN(c3nncs3)CC2)co1`, the PXC50 by setting is: (BOTTOM 1.725579768, HILLSLOPE 1.730442881, MAX_EFFECT 81.97573657, TOP 100.0) 4.31; (BOTTOM 2.845642281, HILLSLOPE 1.539467031, MAX_EFFECT 93.05555556, TOP 100.0) 4.55; (BOTTOM 5.084669568, HILLSLOPE 1.629318142, MAX_EFFECT 90.60402685, TOP 100.0) 4.52.

`Cc1cc(C)n(-c2nc(N3CCCC(O)C3)c3c4c(sc3n2)CCCC4)n1` (configuration not stated): the PXC50 by setting is: (MAX_EFFECT 1.492537313) below 4; (MAX_EFFECT 6.004140787) below 4; (MAX_EFFECT 6.832298137) below 4; (MAX_EFFECT 7.036247335) below 4.

For the molecule `NC1CCOc2c(Cl)cc(Cl)cc21` (configuration not stated), the PXC50 runs as follows: (MAX_EFFECT 4.805491991) below 2.7; (MAX_EFFECT 6.273764259) below 3; (MAX_EFFECT 11.76470588) below 2.7; (MAX_EFFECT 23.54211663) below 3.

Regarding `COCCNc1nc(Nc2ccc(F)c(F)c2)nc2c1cnn2C`, the PXC50 by setting is: (BOTTOM 0.0, HILLSLOPE 0.788642153, MAX_EFFECT 89.69957082, TOP 101.1762058) 5.15; (BOTTOM 0.0, HILLSLOPE 0.880096509, MAX_EFFECT 92.63657957, TOP 99.00872691) 5.23; (BOTTOM -0.84748474, HILLSLOPE 0.841528212, MAX_EFFECT 93.81044487, TOP 101.2621412) 5.29.

`Cc1cnc(Nc2ccc(F)c(F)c2)nc1NCCO`: the PXC50 is, setting by setting: (BOTTOM 3.101896626, HILLSLOPE 0.807877595, MAX_EFFECT 79.29515419, TOP 94.15227944) 5.03; (BOTTOM 5.769615282, HILLSLOPE 1.014209397, MAX_EFFECT 83.3655706, TOP 87.41572948) 5.22; (BOTTOM -1.22519456, HILLSLOPE 0.709920628, MAX_EFFECT 85.74380165, TOP 105.2657083) 5.

As for `CCN(CC)c1ccc2ccc(C(=O)N3CCCCO3)cn12`, the PXC50 is 4.06 (BOTTOM -0.620934572, HILLSLOPE 1.091774088, MAX_EFFECT 59.15492958, TOP 100.0); 4.39 (BOTTOM -3.857934484, HILLSLOPE 1.704145188, MAX_EFFECT 56.25, TOP 100.0); below 4 (MAX_EFFECT 43.85964912); below 4 (MAX_EFFECT 47.96296296).

Turning to `Cn1ncc2c(NCCCn3cnnc3)nc(Nc3ccc(F)c(F)c3)nc21`, the PXC50 (BOTTOM 1.83375179, HILLSLOPE 0.958532355, MAX_EFFECT 86.4608076, TOP 100.0) is 4.67; the PXC50 (BOTTOM -0.68283143, HILLSLOPE 0.850398367, MAX_EFFECT 82.59187621, TOP 94.39900943) came out at 4.98; the PXC50 (BOTTOM -3.068523854, HILLSLOPE 0.793433763, MAX_EFFECT 81.54506438, TOP 111.1617786) worked out at 4.55.

Regarding `CC(C)c1ccc(CS(=O)(=O)Cc2nc(N)nc(N(C)C)n2)cc1`, the PXC50 was below 4 (MAX_EFFECT 8.163265306), below 4 (MAX_EFFECT 10.86956522) and below 4 (MAX_EFFECT 13.83537653).
